Measurements as given in ChEMBL document CHEMBL4513146, “CO-ADD screening of Karazin Kharkiv National University (Ukraine) compounds”.
Potency and affinity values are given separately.

Columns and labels:
Staphylococcus aureus = settings: Concentration 32 ug.mL-1;; ASSAY_TEST Inhibition of Bacterial Growth; detection method Absorption (OD600); MEDIA CAMHB; plate type 384well; NBS; CORNING #3640; time 18 hr
Escherichia coli = settings: Concentration 32 ug.mL-1;; ASSAY_TEST Inhibition of Bacterial Growth; detection method Absorption (OD600); MEDIA CAMHB; plate type 384well; NBS; CORNING #3640; time 18 hr

SMILES | Inhibition (Staphylococcus aureus) [%] | Inhibition (Escherichia coli) [%]
Cc1ccc(-c2ccc3nn(Cc4cccc(Br)c4)c(=O)n3n2)cc1C | 9.24 | -2.14
Cc1cc2nn(CC(=O)NC(C)C)c(=O)n2c(-c2ccc(C(F)(F)F)cc2)n1 | -8.3 | 1.53
Cc1ccc(-c2cc3c4nn(CC(=O)Nc5ccc(C)c(Cl)c5)c(=O)n4ccn3n2)cc1C | -5.06 | -1.24
C=Cc1ccc(CN(c2ccc(C(C)C)cc2)S(=O)(=O)c2cccn3cnnc23)cc1 | 7.94 | 0.1
COc1cccc(-n2ccn3c(SCc4cccc(F)c4)nnc3c2=O)c1 | 11.5 | -8.02
COc1cccc(Oc2nccn3c(=O)n(CC(=O)NC4CCCCC4)nc23)c1 | 3.01 | -4.58
CCc1nnc2ccc(S(=O)(=O)N(Cc3ccccc3)c3ccccc3)cn12 | 5.6 | -2.89
COc1ccccc1Cn1c(=O)c2sccc2n2c(=O)n(Cc3cccc(Br)c3)nc12 | -9.99 | -1.02
CCCCOc1ccc(-c2cc3c4nnc(SCC(=O)Nc5cc(F)ccc5C)n4ccn3n2)cc1 | -12.48 | -11.69
CCOc1ccccc1NC(=O)Cn1nc2c(Oc3ccccc3)nccn2c1=O | 5.93 | -3.4
COC(=O)c1ccc(NC(=O)Cn2nc3c(Oc4cccc(OC)c4)nccn3c2=O)cc1 | 10.83 | -2.01
COC(=O)c1sccc1NC(=O)Cn1nc2c(Oc3ccc(C)cc3)nc3ccccc3n2c1=O | 6.43 | 0.18
